Measurements from PubChem BioAssay (NCI).
About 79,000 compounds went through this panel and 15% of them were active in at least one assay; those are over-represented in the sample as a whole. Active and inactive are the calls of the source. No stated cut-off is given here; in the data, active means growth inhibition above about 70%; inactive means the rest.

Columns and labels:
[1] = NCI Yeast Anticancer Drug Screen. Data for the rad52 strain (AID 147);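 further: 0% = growth of vehicle-treated control cultures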; conditions: S. cerevisiae rad52 mutant growth inhibition, stronger effect = higher value
Method in brief: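 Yeast strain carrying a DNA damage repair alteration was exposed to test compounds. Growth inhibition was measured relative to vehicle-treated controls.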

[2] = NCI Yeast Anticancer Drug Screen. Data for the wt1 strain (AID 149);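 further: 0% = growth of vehicle-treated wt1 cultures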; conditions: S. cerevisiae wt1 strain (SPY 50644) growth inhibition, stronger effect = higher value
Method in brief: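 The wt1 strain was treated with compounds, and growth was compared with vehicle-treated cultures to give inhibition.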

[3] = NCI Yeast Anticancer Drug Screen. Data for the rad50EPP+ strain (AID 151);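 further: 0% = growth of vehicle-treated control cultures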; conditions: S. cerevisiae rad50 mutant strain, stronger effect = higher value
Method in brief: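 Yeast strain carrying rad50 alteration (rad50EPP+) exposed to compounds; growth inhibition measured relative to vehicle-treated controls.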

[4] = NCI Yeast Anticancer Drug Screen. Data for the mgt1 strain (AID 153); conditions: S. cerevisiae mgt1 mutant growth inhibition, stronger effect = higher value
Method in brief: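 Yeast mgt1 strain (DNA repair/cell-cycle alteration panel) exposed to compounds; growth inhibition measured relative to vehicle-treated controls.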

[5] = NCI Yeast Anticancer Drug Screen. Data for the mec2-1 strain (AID 157); conditions: S. cerevisiae mec2-1 strain, stronger effect = higher value
Method in brief: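 mec2-1 yeast strain, carrying an alteration in DNA damage repair or cell cycle control, was exposed to compounds; growth inhibition was measured relative to vehicle-treated controls.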

[6] = NCI Yeast Anticancer Drug Screen. Data for the rad14 strain (AID 159);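 further: 0% = growth of vehicle-treated control cultures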; conditions: S. cerevisiae rad14 strain growth inhibition, stronger effect = higher value
Method in brief: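 Readout: yeast growth inhibition, referenced to vehicle-only cultures. Strain bears a defined alteration in DNA damage repair.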

[7] = NCI Yeast Anticancer Drug Screen. Data for the sgs1 mgt1 strain (AID 161);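 further: 0% = growth of cultures given vehicle only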; conditions: S. cerevisiae sgs1 mgt1 strain, stronger effect = higher value
Method in brief: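 Growth of a repair-deficient yeast mutant was monitored after compound treatment and expressed as inhibition relative to vehicle-treated cultures.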

[8] = NCI Yeast Anticancer Drug Screen. Data for the CLN2oe strain (AID 163);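 further: 0% = growth of vehicle-only control cultures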; conditions: S. cerevisiae CLN2oe strain, stronger effect = higher value
Method in brief: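 Yeast cells carrying a defined cell-cycle control alteration were exposed to test compounds. Growth inhibition was scored against vehicle-treated control cultures.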

[9] = NCI Yeast Anticancer Drug Screen. Data for the cln2 rad14 strain (AID 165);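 further: 0% = growth equal to vehicle treated cultures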; conditions: S. cerevisiae cln2 rad14 strain, stronger effect = higher value
Method in brief: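 Yeast carrying cln2 and rad14 alterations (cell cycle control and DNA damage repair) were exposed to compounds. Growth inhibition was measured against vehicle-treated controls.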

[10] = NCI Yeast Anticancer Drug Screen. Data for the bub3 strain (AID 167); conditions: S. cerevisiae bub3 mutant strain, stronger effect = higher value
Method in brief: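 Part of a panel of yeast mutants defective in DNA damage repair or cell cycle regulation. Each strain is grown with compound, and inhibition is calculated relative to solvent-treated cultures.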

[11] = NCI Yeast Anticancer Drug Screen. Data for the mlh1 strain (AID 171);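 further: 0% = growth of vehicle-treated control cultures of the same strain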; conditions: S. cerevisiae mlh1 strain growth inhibition, stronger effect = higher value
Method in brief: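 Yeast carrying a defined genetic alteration in DNA damage repair or cell cycle control were exposed to test compounds. Growth inhibition was measured relative to vehicle-treated controls.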

[12] = NCI Yeast Anticancer Drug Screen. Data for the sgs1 strain (AID 173);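 further: 0% = growth of vehicle-only control cultures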; conditions: S. cerevisiae sgs1 mutant, stronger effect = higher value
Method in brief: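 Yeast mutant strains carrying defined defects in DNA damage repair or cell cycle control were exposed to test compounds. Growth inhibition was scored against vehicle-treated controls.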

[13] = NCI Yeast Anticancer Drug Screen. Data for the mlh1 rad18 strain (AID 175); conditions: S. cerevisiae mlh1 rad18 strain growth inhibition, stronger effect = higher value
Method in brief: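 Growth inhibition of the yeast strain was measured after compound exposure and expressed relative to vehicle-treated controls. The strain carries defined defects in DNA damage repair.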

[14] = NCI Yeast Anticancer Drug Screen. Data for the rad50 strain (AID 155);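 further: 0% = growth of vehicle-only cultures of the same strain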; conditions: S. cerevisiae rad50 strain growth inhibition, stronger effect = higher value
Method in brief: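 Cells are treated with compound, grown, and their growth is then scored against vehicle-only cultures of the same repair-deficient yeast strain.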

[15] = NCI Yeast Anticancer Drug Screen. Data for the wt2 strain (AID 169);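 further: 0% = growth of vehicle-treated yeast cultures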; conditions: S. cerevisiae wt2 strain growth inhibition, stronger effect = higher value
Method in brief: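 Yeast cells were exposed to test compounds, and growth inhibition was measured relative to vehicle-treated controls.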

[16] = NCI Yeast Anticancer Drug Screen. Data for the rad18 strain (AID 177); conditions: S. cerevisiae rad18 mutant growth inhibition, stronger effect = higher value
Method in brief: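 Yeast carrying a defined DNA damage repair alteration were exposed to compounds. Growth inhibition was expressed relative to vehicle-treated controls.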

[17] = at 5.0 µM (retest, dose inferred, filed as 0.5)
[18] = at 50.0 µM (retest, dose inferred, filed as 5.0)

Measured: growth inhibition

CCCCCCCCCCCCCCC(C(=O)[O-])[n+]1ccccc1 (stereo not drawn)
active: [1]; at 100.0 µM 91% | [4]; at 100.0 µM 95% | [5]; [18] 97% | [5]; at 50.0 µM 99% | [5]; at 100.0 µM 95% | [6]; at 100.0 µM 90% | [7]; at 50.0 µM 98.8% | [9]; at 50.0 µM 95.8% | [10]; [18] 91% | [10]; at 50.0 µM 97.3% | [10]; at 100.0 µM 85% | [11]; at 100.0 µM 99% | [12]; at 100.0 µM 95% | [13]; at 50.0 µM 98%
inactive: [1]; at 1.2 µM 2% | [1]; at 3.7 µM 2% | [1]; at 11.0 µM 2% | [1]; at 33.0 µM -1% | [2]; at 1.2 µM -1% | [2]; at 3.7 µM -3% | [2]; at 11.0 µM -4% | [2]; at 33.0 µM -6% | [2]; at 100.0 µM 6% | [3]; at 1.2 µM 0% | [3]; at 3.7 µM 4% | [3]; at 11.0 µM 4% | [3]; at 33.0 µM 3% | [3]; at 100.0 µM 39% | [4]; at 1.2 µM 2% | [4]; at 3.7 µM -4% | [4]; at 11.0 µM 2% | [4]; at 33.0 µM -2% | [5]; at 1.2 µM 3% | [5]; at 3.7 µM 1% | [5]; [17] -2% | [5]; at 11.0 µM -7% | [5]; at 33.0 µM -2% | [6]; at 1.2 µM -2% | [6]; at 3.7 µM 13% | [6]; at 11.0 µM 0% | [6]; at 33.0 µM 2% | [7]; [17] 12% | [7]; [18] 45% | [8]; at 1.2 µM 3% | [8]; at 3.7 µM 3% | [8]; at 11.0 µM 3% | [8]; at 33.0 µM -2% | [8]; at 100.0 µM 26% | [9]; [17] 8% | [9]; [18] 26% | [10]; at 1.2 µM 2% | [10]; at 3.7 µM -27% | [10]; [17] 5% | [10]; at 11.0 µM 0% | [10]; at 33.0 µM -8% | [11]; at 1.2 µM 0% | [11]; at 3.7 µM -3% | [11]; at 11.0 µM -12% | [11]; at 33.0 µM -18% | [12]; at 1.2 µM 0% | [12]; at 3.7 µM -3% | [12]; at 11.0 µM -2% | [12]; at 33.0 µM 13% | [13]; [17] -15% | [13]; [18] 51%

Clc1ccccc1C1OC1c1ccccc1Cl (stereo not drawn)
active: [3]; at 100.0 µM 70% | [14]; [18] 100% | [5]; [18] 99% | [7]; [18] 98% | [9]; [18] 99% | [10]; [18] 98% | [13]; [18] 100%
inactive: [1]; at 1.2 µM -29% | [1]; at 3.7 µM -38% | [1]; at 11.0 µM -61% | [1]; at 33.0 µM -18% | [1]; at 100.0 µM -32% | [2]; at 1.2 µM -65% | [2]; at 3.7 µM -49% | [2]; at 11.0 µM -61% | [2]; at 33.0 µM -52% | [2]; at 100.0 µM -26% | [3]; at 1.2 µM -86% | [3]; at 3.7 µM -56% | [3]; at 11.0 µM -40% | [3]; at 33.0 µM 20% | [14]; at 1.2 µM -66% | [14]; at 3.7 µM -62% | [14]; [17] 57% | [14]; at 11.0 µM -73% | [14]; at 33.0 µM -51% | [14]; at 50.0 µM 38.6% | [14]; at 100.0 µM 14% | [5]; at 1.2 µM -92% | [5]; at 3.7 µM -86% | [5]; [17] 55% | [5]; at 11.0 µM -94% | [5]; at 33.0 µM -75% | [5]; at 50.0 µM 21.9% | [5]; at 100.0 µM -37% | [6]; at 1.2 µM -46% | [6]; at 3.7 µM -46% | [6]; at 11.0 µM -50% | [6]; at 33.0 µM -43% | [6]; at 100.0 µM -9% | [7]; [17] -17% | [7]; at 50.0 µM 44.9% | [8]; at 1.2 µM -3% | [8]; at 3.7 µM 7% | [8]; at 11.0 µM -1% | [8]; at 33.0 µM -1% | [8]; at 100.0 µM 8% | [9]; [17] 37% | [9]; at 50.0 µM 13.6% | [10]; at 1.2 µM -56% | [10]; at 3.7 µM -53% | [10]; [17] 0% | [10]; at 11.0 µM -47% | [10]; at 33.0 µM -42% | [10]; at 50.0 µM 41.6% | [10]; at 100.0 µM -6% | [15]; at 1.2 µM -49% | [15]; at 3.7 µM -71% | [15]; at 11.0 µM -69% | [15]; at 33.0 µM -46% | [15]; at 100.0 µM -16% | [11]; at 1.2 µM -69% | [11]; at 3.7 µM -69% | [11]; at 11.0 µM -35% | [11]; at 33.0 µM -50% | [11]; at 100.0 µM 24% | [12]; at 1.2 µM -78% | [12]; at 3.7 µM -72% | [12]; at 11.0 µM -81% | [12]; at 33.0 µM -38% | [12]; at 100.0 µM 18% | [13]; [17] 57% | [13]; at 50.0 µM 5% | [16]; at 1.2 µM -59% | [16]; at 3.7 µM -48% | [16]; at 11.0 µM -64% | [16]; at 33.0 µM -48% | [16]; at 100.0 µM 2%

OC1CSCCCSCCSCCCSC1
inactive: [1]; at 1.2 µM -53% | [1]; at 3.7 µM -55% | [1]; at 11.0 µM -49% | [1]; at 33.0 µM -61% | [1]; at 100.0 µM -48% | [2]; at 1.2 µM -12% | [2]; at 3.7 µM -16% | [2]; at 11.0 µM -22% | [2]; at 33.0 µM -25% | [2]; at 100.0 µM -25% | [3]; at 1.2 µM -30% | [3]; at 3.7 µM -52% | [3]; at 11.0 µM -49% | [3]; at 33.0 µM -29% | [3]; at 100.0 µM -35% | [14]; at 1.2 µM -28% | [14]; at 3.7 µM -27% | [14]; [17] -11% | [14]; at 11.0 µM -3% | [14]; at 33.0 µM -2% | [14]; [18] -14% | [14]; at 50.0 µM 12.3% | [14]; at 100.0 µM -25% | [5]; at 1.2 µM -22% | [5]; at 3.7 µM -27% | [5]; [17] -48% | [5]; at 11.0 µM -21% | [5]; at 33.0 µM 4% | [5]; [18] 5% | [5]; at 50.0 µM 20.5%
